# Records with an inconclusive call do not appear. Entries that show only a call come without a potency. Active and inactive are the calls of the source. Unless noted, calls follow the shape of the dose curve; as a rule, active = well fitted curve in the direction sought with a large enough effect in the repeat runs; inconclusive = weak or mixed curves; inactive = no such curve, though single readings can be large; an effect the other way counts as inactive or inconclusive.
# Assays:
# [1] = qHTS assay to identify small molecule agonists of the estrogen receptor alpha (ER-alpha) signaling pathway in the presence of an antagonist - cell viability counter screen (AID 1259386);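 also: cells exposed to compounds for 22 h at 37 °C before the viability read; nearly all actives have a fitted effect of over 30% in size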; also: potency is read from the fitted curve at half-maximal effect
# In short: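 Using estrogen-depleted VM7Luc4E2 cells, the 15-concentration compound series was applied together with 10.0nM ICI-182,780 and incubated 22hr at 37C/5% CO2. Cell viability was then scored by CellTiter-Fluor.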
# [2] = biological target: Progesterone receptor (Homo sapiens) (UniProt P06401); assay: qHTS assay to identify small molecule agonists of the progesterone receptor (PR) signaling pathway (AID 1346784; calls by dose curve; also: nearly all actives have a fitted effect of over 30% in size)
# Sequence of Progesterone receptor (Homo sapiens) (P06401 whole entry, looked up): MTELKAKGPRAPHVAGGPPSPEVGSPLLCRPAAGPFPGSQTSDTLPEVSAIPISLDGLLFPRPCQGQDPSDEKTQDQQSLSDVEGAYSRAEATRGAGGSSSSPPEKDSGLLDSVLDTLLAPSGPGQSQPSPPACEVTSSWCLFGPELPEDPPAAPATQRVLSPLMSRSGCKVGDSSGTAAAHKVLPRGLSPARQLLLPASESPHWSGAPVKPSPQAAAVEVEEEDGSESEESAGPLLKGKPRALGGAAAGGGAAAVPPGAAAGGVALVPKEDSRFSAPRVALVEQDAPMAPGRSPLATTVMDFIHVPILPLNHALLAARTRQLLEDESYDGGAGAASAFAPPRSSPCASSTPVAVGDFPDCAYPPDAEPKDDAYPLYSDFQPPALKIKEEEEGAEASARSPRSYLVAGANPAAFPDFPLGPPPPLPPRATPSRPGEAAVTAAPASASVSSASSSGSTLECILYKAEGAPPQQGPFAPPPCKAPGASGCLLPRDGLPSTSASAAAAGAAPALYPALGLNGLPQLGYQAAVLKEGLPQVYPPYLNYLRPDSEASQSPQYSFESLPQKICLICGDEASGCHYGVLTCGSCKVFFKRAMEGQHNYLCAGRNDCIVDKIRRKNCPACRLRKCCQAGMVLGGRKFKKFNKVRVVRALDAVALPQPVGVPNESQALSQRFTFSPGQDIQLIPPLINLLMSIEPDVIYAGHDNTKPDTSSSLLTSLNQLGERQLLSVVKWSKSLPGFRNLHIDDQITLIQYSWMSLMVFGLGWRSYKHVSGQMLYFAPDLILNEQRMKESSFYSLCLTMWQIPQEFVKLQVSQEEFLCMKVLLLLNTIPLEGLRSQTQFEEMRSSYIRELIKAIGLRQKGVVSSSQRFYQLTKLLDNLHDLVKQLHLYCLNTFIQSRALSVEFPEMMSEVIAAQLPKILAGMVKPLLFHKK
# In short: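 Fluorescence from LiveBLAzer B/G FRET substrate cleavage (2 hr, RT) reported PR activation in PR-UAS-bla HEK 293T cells treated 16 hr at 37C/5% CO2 with compounds; medium contained 2% charcoal-stripped FBS.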
# [3] = biological target: Progesterone receptor (Homo sapiens) (UniProt P06401); assay: qHTS assay to identify small molecule antagonists of the progesterone receptor (PR) signaling pathway (AID 1346795; active = well fitted inhibition curve with a large enough effect in the signal ratio in the repeat runs, not every such curve was filed as active; the % refers to the signal ratio; also: potency is read from the fitted curve at half-maximal effect)
# In short: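 Fluorescence intensity measured 2 hr after adding beta-lactamase FRET substrate to PR-UAS-bla HEK293T cells that had been co-treated 16 hr with compound and 1 nM R5020 (final concentration) in 2% charcoal-stripped FBS.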
# [4] = qHTS assay to identify small molecule antagonists of the progesterone receptor (PR) signaling pathway - cell viability counter screen (AID 1346798); also: series mostly up to about 92 µM; nearly all actives have a fitted effect of over 50% in size
# In short: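 CellTiter-Glo luminescence; PR-UAS-bla HEK293T, 3,000 cells/well; compound + R5020, 16 hr, 37C/5% CO2; 30 min RT before read.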
# [5] = qHTS assay to identify small molecule agonists of the progesterone receptor (PR) signaling pathway - cell viability counter screen (AID 1346799; calls by dose curve; also: nearly all actives have a fitted effect of over 45% in size)
# In short: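 In parallel with the beta-lactamase readout, cytotoxicity toward PR-UAS-bla HEK293T cells was measured by CellTiter-Glo luminescence following 16 hr compound incubation in 2% charcoal-stripped FBS medium.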
# [6] = qHTS assay to identify small molecule antagonists of the TGF-beta/Smad signaling pathway - cell viability counter screen (AID 1346824); also: nearly all actives have a fitted effect of over 50% in size
# In short: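 SBE-bla HEK 293T cells, incubated overnight, then compound plus 0.25 ng/mL TGF-beta1 (stock added) for 5 hr at 37 C. Viability was read in the same wells by CellTiter-Glo luminescence after 30 min at room temperature.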
# [7] = qHTS assay to identify small molecule agonists of the TGF-beta/Smad signaling pathway - cell viability counter screen (AID 1346829); also: top concentration of the series differs between compounds; nearly all actives have a fitted effect of over 45% in size
# In short: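 HEK 293T SBE-bla line, 5 hr compound exposure at 37 C, multiplexed CellTiter-Glo viability read by luminescence.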
# [8] = qHTS assay to identify small molecule agonists of the TGF-beta/Smad signaling pathway (AID 1346859; active = well fitted activation curve with a large enough effect in the signal ratio in the repeat runs, not every such curve was filed as active; the % refers to the signal ratio; also: series mostly up to about 77 µM)
# In short: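 After overnight seeding, SBE-bla HEK 293T cells are dosed with compounds in DMSO and kept 5 hr at 37 C, 5% CO2. LiveBLAzer-type FRET substrate is then applied for 2 hr at room temperature.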
# [9] = biological target: Thyrotropin-releasing hormone receptor (Homo sapiens) (UniProt P34981); assay: qHTS assay to identify small molecule antagonists of the thyrotropin-releasing hormone receptor (TRHR) signaling pathway (AID 1346877; active = well fitted inhibition curve with a large enough effect in the repeat runs, not every such curve was filed as active; also: series mostly up to about 51 µM)
# Sequence of Thyrotropin-releasing hormone receptor (Homo sapiens) (P34981 whole entry, looked up): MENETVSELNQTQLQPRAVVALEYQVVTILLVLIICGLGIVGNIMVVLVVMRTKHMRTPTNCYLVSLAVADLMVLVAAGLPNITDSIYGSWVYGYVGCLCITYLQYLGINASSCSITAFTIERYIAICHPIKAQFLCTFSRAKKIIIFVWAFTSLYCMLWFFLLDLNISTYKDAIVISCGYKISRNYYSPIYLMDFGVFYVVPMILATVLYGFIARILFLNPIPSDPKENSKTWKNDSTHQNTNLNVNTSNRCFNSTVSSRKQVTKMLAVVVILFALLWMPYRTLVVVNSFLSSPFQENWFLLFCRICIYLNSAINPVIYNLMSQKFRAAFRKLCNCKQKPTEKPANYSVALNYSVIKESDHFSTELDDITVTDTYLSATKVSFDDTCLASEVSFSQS
# In short: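 Calcium signal in dye-loaded TRHR/HEK293 cells; compounds added 5 min before TRH (1 nM final); fluorescence monitored 3 min at 1 s steps.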
# [10] = biological target: Thyrotropin-releasing hormone receptor (Homo sapiens) (UniProt P34981); assay: qHTS assay to identify small molecule agonists of the thyrotropin-releasing hormone receptor (TRHR) signaling pathway (AID 1346891; calls by dose curve; also: potency is read from the fitted curve at half-maximal effect;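 as to activation: HEK293 cells expressing TRHR with calcium dye readout; series mostly up to about 58 µM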)
# In short: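 Compounds were tested as agonists at 15 concentrations, in triplicate, on TRHR-Hek293 cells; calcium-sensitive dye fluorescence was recorded for 3 min following addition.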
SMILES,Potency [1],Potency [2],Potency [3],Potency [4],Potency [5],Potency [6],Potency [7],Potency [8],outcome [9],Potency [10]
CN1CCCN=C1COC(=O)C(O)(c1ccccc1)C1CCCCC1 (stereo unspecified),inactive,inactive,inactive,inactive,inactive,inactive,inactive,inactive,inactive,inactive
CCC(OCCCOC)OC(C)=O (stereo unspecified),inactive,inactive,inactive,inactive,inactive,inactive,inactive,inactive,inactive,inactive
CC(C)=CCC/C(C)=C/CC/C(C)=C/CCC(=O)OC/C=C(\C)CCC=C(C)C,inactive,inactive,inactive,inactive,inactive,inactive,inactive,inactive,inactive,inactive
C=C1CCC2CC1C2(C)C (stereo unspecified),inactive,inactive,inactive,inactive,inactive,inactive,inactive,inactive,inactive,inactive
O=C1CCCCCCCCCCOCCCCO1,inactive,inactive,inactive,inactive,inactive,inactive,inactive,,inactive,inactive
CC(O)c1ccccc1 (stereo unspecified),inactive,inactive,inactive,inactive,inactive,inactive,inactive,inactive,inactive,inactive
CC(C)C=O,inactive,inactive,inactive,inactive,inactive,inactive,inactive,inactive,inactive,inactive
CC1CC(C)C(=O)C1=O (stereo unspecified),inactive,inactive,inactive,inactive,inactive,inactive,inactive,inactive,inactive,inactive
CC=C(Cl)Cl,inactive,inactive,inactive,inactive,inactive,inactive,inactive,inactive,inactive,inactive
C=C(C)C(=O)OCCOCCOC(=O)C(=C)C,inactive,inactive,inactive,inactive,inactive,inactive,inactive,inactive,inactive,inactive
CCC(=O)OC,inactive,inactive,inactive,inactive,inactive,inactive,inactive,inactive,inactive,inactive
C=C/C(C)=C/C/C=C(\C)CCC=C(C)C,inactive,inactive,inactive,inactive,inactive,inactive,inactive,inactive,inactive,inactive
CCOC(=O)c1ccc(OCCN2C[C@H](O)[C@@H](O)[C@H](O)[C@H]2CO)cc1,inactive,inactive,inactive,inactive,inactive,inactive,inactive,inactive,inactive,inactive
CC(CCC(=O)O)C(=O)O (stereo unspecified),inactive,inactive,inactive,inactive,inactive,inactive,inactive,inactive,inactive,inactive
C=Cc1ccc(S(=O)(=O)O)cc1,inactive,inactive,inactive,inactive,inactive,inactive,inactive,inactive,inactive,inactive
CC(C)C(O)(c1ccc(OC(F)(F)F)cc1)c1cncnc1 (stereo unspecified),inactive,inactive,30.5 µM (active),inactive,inactive,inactive,inactive,inactive,inactive,inactive
Cc1cc(C)cc(N)c1,inactive,inactive,inactive,inactive,inactive,inactive,inactive,inactive,inactive,inactive
Cc1cc(C)c(N)cc1C,inactive,inactive,inactive,inactive,inactive,inactive,inactive,inactive,,
C=C(C)C(=O)OCCCCCCCCCCCCC,inactive,inactive,inactive,inactive,inactive,inactive,,inactive,inactive,inactive
C(=C\c1ccccc1)/c1ccccc1,inactive,inactive,inactive,inactive,inactive,inactive,inactive,inactive,inactive,inactive
CC(C)(C)C(=O)C(=O)O,inactive,inactive,inactive,inactive,inactive,inactive,inactive,inactive,inactive,inactive
CCCCCCCCCCC(=O)O,inactive,inactive,inactive,inactive,inactive,inactive,inactive,inactive,inactive,inactive
O=C(OC(=O)c1ccccc1)c1ccccc1,inactive,inactive,inactive,inactive,inactive,inactive,inactive,inactive,inactive,inactive
O[C@@H]1CO[C@H]2[C@@H]1OC[C@@H]2O,inactive,inactive,inactive,inactive,inactive,inactive,inactive,inactive,inactive,inactive

SMILES,Potency [1],Potency [2],Potency [3],Potency [4],Potency [5],Potency [6],Potency [7],Potency [8],outcome [9],Potency [10]
FC(F)(F)c1ccccc1Cl,inactive,inactive,inactive,inactive,inactive,inactive,inactive,inactive,inactive,inactive
Cc1ccccc1S,inactive,inactive,inactive,inactive,inactive,inactive,inactive,inactive,inactive,inactive
CC(C)=CCC1C(=O)N(c2ccccc2)N(c2ccccc2)C1=O,inactive,inactive,inactive,inactive,inactive,inactive,inactive,inactive,inactive,inactive
C1COC1,inactive,inactive,inactive,inactive,inactive,inactive,inactive,inactive,inactive,inactive
CC1CC(OC(=O)C(O)c2ccccc2)CC(C)(C)N1C (stereo unspecified),inactive,inactive,inactive,inactive,inactive,inactive,inactive,inactive,inactive,inactive
CC(=O)c1cc2ccccc2s1,inactive,inactive,inactive,inactive,inactive,inactive,inactive,inactive,,
CCCCCCCCN,inactive,inactive,inactive,inactive,inactive,inactive,,inactive,inactive,inactive
CC(=O)OCC[N+](C)(C)C,inactive,inactive,inactive,inactive,inactive,inactive,inactive,inactive,inactive,3.01 µM (active)
Clc1cc(Cl)nc(Cl)n1,inactive,inactive,inactive,inactive,inactive,inactive,inactive,inactive,inactive,inactive
CC(=O)Oc1ccc([N+](=O)[O-])cc1CCl,48.6 µM (active),inactive,inactive,inactive,inactive,inactive,inactive,inactive,inactive,inactive
NC(=O)c1ccncc1,inactive,inactive,inactive,inactive,inactive,inactive,inactive,inactive,inactive,inactive
Cc1cscn1,inactive,inactive,inactive,inactive,inactive,inactive,inactive,inactive,,
OCCOCC#CCOCCO,inactive,inactive,inactive,inactive,inactive,inactive,inactive,inactive,inactive,inactive
C1C[C@@H]2[C@H]3CC[C@H](C3)[C@@H]2C1,inactive,inactive,inactive,inactive,inactive,inactive,inactive,inactive,inactive,inactive
CN(C)CCN1C(=O)c2ccccc2N(C)c2ccccc21,inactive,inactive,inactive,inactive,inactive,inactive,inactive,inactive,inactive,inactive
CC(CO)CO,inactive,inactive,inactive,inactive,inactive,inactive,inactive,inactive,inactive,inactive
COC(=O)CCS,inactive,inactive,inactive,inactive,,inactive,inactive,inactive,inactive,inactive
CC(C)(c1ccccc1)c1ccccc1,inactive,inactive,inactive,inactive,inactive,inactive,,inactive,inactive,inactive
Oc1cccc(O)c1O,68 µM (active),inactive,inactive,inactive,inactive,inactive,,inactive,inactive,inactive
O=c1[nH]ncc2ccccc12,inactive,inactive,inactive,inactive,inactive,,inactive,inactive,inactive,inactive
CC(C)(C)CC(=O)OCC(=O)[C@@]1(O)CC[C@H]2[C@@H]3CCC4=CC(=O)C=C[C@]4(C)[C@H]3[C@@H](O)C[C@@]21C,inactive,inactive,21.1 µM (active),,,inactive,inactive,inactive,inactive,inactive
O=[N+]([O-])c1ccc(Nc2ccc(Nc3ccccc3)c(S(=O)(=O)O)c2)c([N+](=O)[O-])c1,54.5 µM (active),inactive,inactive,inactive,inactive,inactive,,inactive,inactive,inactive
O=C(/C=C/c1ccccc1)OCCc1ccccc1,inactive,inactive,inactive,inactive,inactive,,inactive,inactive,inactive,inactive
O=C1c2ccccc2C(=O)C1c1nc2ccccc2c(Br)c1O,inactive,inactive,inactive,inactive,inactive,inactive,,,inactive,inactive
